In all, about 8,300 sequences were measured (“log2 fold change of degron read counts, EGFP-low vs EGFP+ sorted cells (limma voom), compound-induced degradation”: median about -1.1, highest 2% from about 3.2 on). The entries come from a sample that favours the highest values as a whole.
T1: CRBN, Q96SW2
T1 chain: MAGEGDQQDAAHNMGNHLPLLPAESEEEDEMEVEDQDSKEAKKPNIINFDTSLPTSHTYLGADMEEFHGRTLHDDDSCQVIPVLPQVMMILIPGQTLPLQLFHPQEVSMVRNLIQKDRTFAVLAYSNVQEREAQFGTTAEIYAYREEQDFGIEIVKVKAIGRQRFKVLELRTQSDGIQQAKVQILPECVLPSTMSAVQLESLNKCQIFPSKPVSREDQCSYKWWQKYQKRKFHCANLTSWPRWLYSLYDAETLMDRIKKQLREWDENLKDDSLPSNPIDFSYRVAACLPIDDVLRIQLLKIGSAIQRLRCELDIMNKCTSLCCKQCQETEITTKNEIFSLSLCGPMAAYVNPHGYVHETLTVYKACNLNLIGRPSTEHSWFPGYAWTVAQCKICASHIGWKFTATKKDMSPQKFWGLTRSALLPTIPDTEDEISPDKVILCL


Target: T1, CRBN, Q96SW2
Experiment: log2 fold change of degron read counts, EGFP-low vs EGFP+ sorted cells (limma voom), compound-induced degradation; higher = more compound-induced degradation of the degron-EGFP fusion; degrons are variants of IKZF1/3 zinc finger 2; compound dose not given here
Conditions: Jurkat, 18 h
[1] = compound: compound 19 (5-tert-butyl-thalidomide)
[2] = compound: compound 22 (5-morpholino-thalidomide)
[3] = compound: compound 33 (diphenyl IMiD analogue)
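Note: pooled lentiviral library of zinc finger degron-EGFP fusions in mCherry-positive Jurkat cells, FACS-sorted after compound exposure, with degron abundance counted by next-generation sequencing.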

Sequence | log2 fold change of degron read counts [1] | log2 fold change of degron read counts [2] | log2 fold change of degron read counts [3] | log2 fold change of degron read counts (compound: thalidomide)
FICNVCGAQFTQKGNLLRHIKL [46F_47I_49N_50V_52G_53A_54Q_55F_67L_, Q9UKT9] | -1.95 | 0.393 | 2 | 0.761
FWCEQCGAIFTQKGNLLRHIKL [46F_47W_49E_50Q_52G_53A_54I_55F_67L_, Q9UKT9] | -0.201 | 0.552 | 0.154 | -1.07
FRCEVCGAIFTQKGNLLRHIKL [46F_47R_49E_50V_52G_53A_54I_55F_67L_, Q9UKT9] | -1.36 | -1.29 | 0.815 | 1.07
FSCEVCGAIFTQKGNLLRHIKL [46F_47S_49E_50V_52G_53A_54I_55F_67L_, Q9UKT9] | 1.27 | 0.887 | 1.42 | 0.379
FYCEVCGAIFTQKGNLLRHIKL [46F_47Y_49E_50V_52G_53A_54I_55F_67L_, Q9UKT9] | 2.89 | 3.45 | 2.43 | 0.38
FQCEVCGAIFTQKGNLLRHIKL [46F_47Q_49E_50V_52G_53A_54I_55F_67L_, Q9UKT9] | -1.13 | 3.07 | 2.65 | 3.7
FICEVCGAIFTQKGNLLRHIKL [46F_47I_49E_50V_52G_53A_54I_55F_67L_, Q9UKT9] | -1.14 | 0.0357 | 2.04 | 1.14
FVCEVCGAIFTQKGNLLRHIKL [46F_47V_49E_50V_52G_53A_54I_55F_67L_, Q9UKT9] | -1.03 | -0.779 | 1.43 | 1.47

Source: the supplement of paper PMC12645437, “Orthogonal IMiD-Degron Pairs Induce Selective Protein Degradation in Cells” (ACS Chemical Biology, 2025)
